# Source: PubChem BioAssay (EPA / NIEHS)
# Values joined by “and” are separate entries in the source; they are usually repeats but may differ in a detail not shown here. Equal values may be shown once. Where a structure was tested more than once in an assay, its records may differ in their call. Active and inactive are the calls of the source. The calls were made as follows: active = hit-call score of the fitted dose curve at least 0.9, where 1 is the maximum; inactive = score below 0.9.
# Key:
# [1] = read-out: Intercellular Adhesion Molecule 1 (ICAM1), ICAM1 (gene 3383); assay: BSK_BE3C_ICAM1: BioMAP Diversity Plus: BE3C Assay for Intercellular Adhesion Molecule 1 (ICAM1) Biomarker Activity (AID 2284278); settings: primary human bronchial epithelial cells;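 also: cell-surface ICAM-1 protein level quantified by ELISA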
# In short: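 Primary human bronchial epithelial cells in BE3C system, 24 h after chemical dosing; cell-surface ICAM-1 measured by ELISA relative to DMSO. Parallel SRB staining (0.1% SRB after 10% TCA fixation, read at 560 nm) assessed cytotoxicity.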
# [2] = read-out: Interferon-inducible T-cell alpha chemoattractant (ITAC), CXCL11 (gene 6373); assay: BSK_BE3C_ITAC: BioMAP Diversity Plus: BE3C Assay for Interferon-inducible T-cell alpha chemoattractant (ITAC) Biomarker Activity (AID 2284279); settings: primary human bronchial epithelial cells
# In short: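 BE3C cells (human primary bronchial epithelium), 24 h compound exposure, I-TAC by ELISA, DMSO = negative control/baseline, positive fitting direction.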
# [3] = read-out: Interleukin-8 (IL8), CXCL8 (gene 3576); assay: BSK_BE3C_IL8: BioMAP Diversity Plus: BE3C Assay for Interleukin-8 (IL8) Biomarker Activity (AID 2284280); settings: primary human bronchial epithelial cells
# In short: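 Primary human bronchial epithelial cells (BE3C system) exposed 24 h; IL-8 measured by ELISA and fitted in positive direction versus DMSO. Overt cytotoxicity assessed by SRB total-protein staining in parallel cultures.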
# KRT18 (gene 3875) = assay: BSK_BE3C_Keratin818: BioMAP Diversity Plus: BE3C Assay for Keratin 818 Biomarker Activity (AID 2284282); settings: primary human bronchial epithelial cells
# In short: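 Primary human bronchial epithelial cells treated 24 h; Keratin 8/18 quantified by ELISA, fit relative to DMSO. Cytotoxicity tracked in parallel cultures by sulforhodamine B total-protein staining.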
# [4] = read-out: Matrix Metallopeptidase 9 (MMP9), MMP9 (gene 4318); assay: BSK_BE3C_MMP9: BioMAP Diversity Plus: BE3C Assay for Matrix Metallopeptidase 9 (MMP9) Biomarker Activity (AID 2284283); settings: primary human bronchial epithelial cells
# In short: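 Human primary bronchial epithelial cells in the BE3C system were dosed with compound for 24 h. MMP-9 was measured by ELISA, and the positive-direction response was fitted relative to DMSO as baseline. Parallel SRB staining gauged cytotoxicity.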
# [5] = read-out: Plasminogen activator inhibitor-1 (PAI1), SERPINE1 (gene 5054); assay: BSK_CASM3C_PAI1: BioMAP Diversity Plus: CASM3C Assay for Plasminogen activator inhibitor-1 (PAI1) Biomarker Activity (AID 2284284); settings: primary human coronary artery smooth muscle cells;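 also: PAI-1 protein level measured by ELISA 24 h after dosing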
# [6] = read-out: Monocyte Chemoattractant Protein-1 (MCP1), CCL2 (gene 6347); assay: BSK_hDFCGF_MCP1: BioMAP Diversity Plus: hDFCGF Assay for Monocyte Chemoattractant Protein-1 (MCP1) Biomarker Activity (AID 2284285); settings: primary human foreskin fibroblasts
# In short: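 Human foreskin fibroblasts (hDFCGF system) were exposed to compound and secreted MCP-1 was measured by ELISA after 24 hours. Activity was fitted relative to DMSO. Cytotoxicity was checked by SRB total-protein staining in parallel cultures.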
# [7] = read-out: Intercellular Adhesion Molecule 1 (ICAM1), ICAM1 (gene 3383); assay: BSK_hDFCGF_ICAM1: BioMAP Diversity Plus: hDFCGF Assay for Intercellular Adhesion Molecule 1 (ICAM1) Biomarker Activity (AID 2284287); settings: primary human foreskin fibroblasts
# In short: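 Primary human foreskin fibroblasts (hDFCGF system) dosed with chemical; ICAM-1 quantified by ELISA at 24 h relative to DMSO. Parallel SRB total-protein staining to assess overt cytotoxicity.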
# [8] = read-out: TIMP metallopeptidase inhibitor 2 (TIMP2), TIMP2 (gene 7077); assay: BSK_hDFCGF_TIMP2: BioMAP Diversity Plus: hDFCGF Assay for TIMP metallopeptidase inhibitor 2 (TIMP2) Biomarker Activity (AID 2284289); settings: primary human foreskin fibroblasts
# In short: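 Primary human foreskin fibroblasts in the hDFCGF system, dosed for 24 h; TIMP-2 level measured by ELISA, fitted in the positive direction against DMSO; cytotoxicity checked in parallel by sulforhodamine B total protein staining.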
# [9] = read-out: Thrombomodulin, THBD (gene 7056); assay: BSK_LPS_Thrombomodulin: BioMAP Diversity Plus: LPS Assay for Thrombomodulin Biomarker Activity (AID 2284296); settings: primary human HUVEC with PBMC
# In short: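 Human umbilical vein endothelial cells co-cultured with PBMC and stimulated with LPS; cell-surface thrombomodulin measured by ELISA 24 hours after compound. Gain or loss versus DMSO; cytotoxicity checked by SRB staining in parallel cultures.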
# [10] = read-out: Vascular cell adhesion molecule 1 (VCAM1), VCAM1 (gene 7412); assay: BSK_IMphg_VCAM1: BioMAP Diversity Plus: IMphg Assay for Vascular cell adhesion molecule 1 (VCAM1) Biomarker Activity (AID 2284286); settings: primary human endothelial cells with macrophages
# In short: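 Human venular endothelial cells co-cultured with macrophages; VCAM-1 quantified by ELISA 24 h after dosing, fitted in the positive direction against DMSO. Cytotoxicity was checked in parallel cultures by SRB total-protein staining (0.1% SRB after 10% TCA fixation, 560 nm).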
# CD40, CD40 (gene 958) = assay: BSK_IMphg_CD40: BioMAP Diversity Plus: IMphg Assay for CD40 Biomarker Activity (AID 2284288); settings: primary human endothelial cells with macrophages
# In short: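 Venular endothelial cells co-cultured with macrophages (human primary), CD40 measured by ELISA 24 h after dosing. Positive-direction fit vs DMSO baseline; cytotoxicity tracked by SRB total-protein staining in parallel cultures.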
# [11] = read-out: Interleukin-1 alpha (IL1a), IL1A (gene 3552); assay: BSK_IMphg_IL1a: BioMAP Diversity Plus: IMphg Assay for Interleukin-1 alpha (IL1a) Biomarker Activity (AID 2284290); settings: primary human endothelial cells with macrophages
# In short: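 Human venular endothelial cells co-cultured with macrophages, IMphg system. IL-1α is measured by ELISA 24 h after dosing and fitted in the positive direction against DMSO. Cytotoxicity is assessed by SRB staining of parallel cultures.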
# [12] = read-out: E-selectin (Homo sapiens) (UniProt P16581); assay: BSK_IMphg_ESelectin: BioMAP Diversity Plus: IMphg Assay for Eselectin Biomarker Activity (AID 2284291); settings: primary human endothelial cells with macrophages
# In short: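 Human venular endothelial cell–macrophage co-culture, E-selectin measured by ELISA 24 h after chemical dosing. Signal fitted in the positive direction against DMSO as negative control and baseline.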
# [13] = BSK_IMphg_SRB: Viability Assessment in the BioMAP Diversity Plus: IMphg Assay (AID 2284292); settings: primary human endothelial cells with macrophages;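 also: measured one day after compound addition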
# In short: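 Human venular endothelial cells with macrophages, 24 h after chemical dosing; total protein by 0.1% SRB staining after 10% TCA fixation, read at 560 nm. Positive-direction fitting versus DMSO baseline.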
# [14] = read-out: Macrophage colony-stimulating factor (MCSF), CSF1 (gene 1435); assay: BSK_IMphg_MCSF: BioMAP Diversity Plus: IMphg Assay for Macrophage colony-stimulating factor (MCSF) Biomarker Activity (AID 2284293); settings: primary human endothelial cells with macrophages
# In short: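 Co-culture of human venular endothelial cells and macrophages, 24 hours of chemical exposure. M-CSF quantified by ELISA, with parallel SRB total-protein staining for cytotoxicity; activity fitted relative to DMSO.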
# [15] = read-out: Interleukin-10 (IL10), IL10 (gene 3586); assay: BSK_IMphg_IL10: BioMAP Diversity Plus: IMphg Assay for Interleukin-10 (IL10) Biomarker Activity (AID 2284294); settings: primary human endothelial cells with macrophages
# In short: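 Human venular endothelial cells cocultured with macrophages, dosed 24 h; IL-10 measured by ELISA, activity relative to DMSO. Cytotoxicity assessed in parallel cultures by sulforhodamine B total-protein staining.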
# [16] = BSK_IMphg_SRB.Mphg: Macrophage Viability Assessment in the BioMAP Diversity Plus: IMphg Assay (AID 2284295); settings: primary human endothelial cells with macrophages
# In short: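 Venular endothelial cells co-cultured with macrophages, read 24 h after dosing. Total protein measured by 0.1% SRB staining after 10% TCA fixation, absorbance at 560 nm. Fitted in positive direction against DMSO baseline.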
# [17] = IUF_NPC2c_oligodendrocyte_migration_120hr: Leibniz Research Institute for Environmental Medicine (IUF) 120-hour Neural Progenitor Cell Migration Assay for Oligodendrocyte Migration (NPC2c) (AID 2284297);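 also: O4-positive oligodendrocyte migration distance divided by radial glia migration distance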
# In short: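 Human fetal cortex-derived neural progenitor spheres (0.3 mm) were plated on poly-D-lysine/laminin in N2 differentiation medium and exposed to 7 concentrations for 120 h, with half-medium renewal at day 3. Oligodendrocyte migration distance was normalized to radial glia migration, relative to DMSO.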
# [18] = IUF_NPC2a_radial_glia_migration_120hr: Leibniz Research Institute for Environmental Medicine (IUF) 120-hour Neural Progenitor Cell Migration Assay for Radial Glia Migration (NPC2a) (AID 2284298)
# In short: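 Single 0.3 mm primary human fetal-cortex (GW 16-19) NPC spheres were plated on poly-D-lysine/laminin in N2 differentiation medium and exposed from day 0 for 120 h, half-medium refreshed day 3. Migration distance came from Hoechst nuclei-density imaging, relative to DMSO.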
# E-selectin (Homo sapiens), sequence (P16581 whole entry, looked up): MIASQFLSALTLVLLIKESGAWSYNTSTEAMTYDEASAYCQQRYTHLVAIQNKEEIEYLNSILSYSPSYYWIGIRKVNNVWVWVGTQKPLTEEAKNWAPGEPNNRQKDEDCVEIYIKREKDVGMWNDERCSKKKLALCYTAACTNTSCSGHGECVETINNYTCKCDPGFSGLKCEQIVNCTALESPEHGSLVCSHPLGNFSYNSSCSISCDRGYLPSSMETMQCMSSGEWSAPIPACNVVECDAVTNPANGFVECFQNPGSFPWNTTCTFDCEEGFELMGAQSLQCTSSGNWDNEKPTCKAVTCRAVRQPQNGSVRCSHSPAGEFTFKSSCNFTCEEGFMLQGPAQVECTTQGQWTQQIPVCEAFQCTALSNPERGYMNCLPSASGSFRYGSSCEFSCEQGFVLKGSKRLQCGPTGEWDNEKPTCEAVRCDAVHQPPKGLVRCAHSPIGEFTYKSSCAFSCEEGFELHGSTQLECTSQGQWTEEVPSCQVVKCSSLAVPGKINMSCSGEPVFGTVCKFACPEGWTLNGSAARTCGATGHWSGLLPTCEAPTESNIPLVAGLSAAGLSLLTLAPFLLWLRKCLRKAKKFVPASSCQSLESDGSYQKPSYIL
smiles,measurement,setting,value
c1ccc(OCCOc2ccccc2)cc1,outcome,[1],inactive
same,outcome,[2],inactive
same,outcome,[3],inactive
same,outcome,KRT18 (gene 3875),inactive
same,outcome,[4],inactive
same,outcome,[5],inactive
same,outcome,[6],inactive
same,outcome,[7],inactive
same,AC50,[8],3.6 µM (active)
same,outcome,[8],inactive
same,AC50,[9],12.3 µM (active)
same,outcome,[9],inactive
O=C(O)C(F)(F)OC(F)(F)C(F)(F)OC(F)(F)C(F)(F)C(F)(F)C(F)(F)F,outcome,[1],inactive
same,AC50,[2],7.77 µM (active) and 7.6 µM (active)
same,outcome,[3],inactive
same,outcome,KRT18 (gene 3875),inactive
same,outcome,[4],inactive
same,outcome,[5],inactive
same,outcome,[6],inactive
same,outcome,[10],inactive
same,outcome,[7],inactive
same,AC50,"CD40, CD40 (gene 958)",30 µM (active)
same,outcome,"CD40, CD40 (gene 958)",inactive
same,outcome,[8],inactive
same,outcome,[11],inactive
same,outcome,[12],inactive
same,outcome,[13],inactive
same,outcome,[14],inactive
same,AC50,[15],46.5 µM (active) and 49.5 µM (active)
same,outcome,[16],inactive
same,outcome,[9],inactive
c1ccc2scnc2c1,outcome,[17],inactive
same,outcome,[18],inactive
CCCO[Si](OCCC)(OCCC)OCCC,outcome,[1],inactive
same,outcome,[2],inactive
same,outcome,[3],inactive
same,outcome,KRT18 (gene 3875),inactive
same,outcome,[4],inactive
same,outcome,[5],inactive
same,outcome,[6],inactive
same,outcome,[7],inactive
same,outcome,[8],inactive
same,outcome,[9],inactive
CCn1cc(C(=O)O)c(=O)c2ccc(C)nc21,outcome,[1],inactive
same,outcome,[2],inactive
same,outcome,[3],inactive
same,outcome,KRT18 (gene 3875),inactive
same,outcome,[4],inactive
same,outcome,[5],inactive
same,outcome,[6],inactive
same,outcome,[7],inactive
same,outcome,[8],inactive
same,outcome,[9],inactive
